For 40 compounds, THP-1 cell loss results are on record in the supplement of paper PMC7530171.

Counter-ions that a name gives are not always drawn. ± gives the standard deviation.

For the experiment, the system named is THP-1. Kind of experiment: THP-1 cell loss relative to DMSO control; higher = more host cell loss (toxicity); extreme values may be limits of the assay. The settings on record: 10 µM; 4 days; infection: M. tuberculosis H37Rv. The protocol: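 OICR kinase inhibitor library screened in duplicate at 10 uM against M. tuberculosis-infected THP-1 macrophages, 4 days at 37 C. THP-1 cell loss (cytotoxicity or loss of adherence) was quantified from Hoechst-stained nuclei counts by high-content imaging and normalised to the 1% DMSO control; 100 = complete loss of host cells.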
`COc1cc(/C=C(\C#N)C(N)=O)cc(CSc2nc3ccccc3s2)c1O` displayed a THP-1 cell loss of 3 ± 4.2%. Compound `Nc1nc(OCC2CCCCC2)c2[nH]cnc2n1` returned a THP-1 cell loss of 3.9 ± 5.5%. In the case of `C=CCn1c(=O)c2cnc(Nc3ccc(N4CCN(C)CC4)cc3)nc2n1-c1cccc(C(C)(C)O)n1` it was 37 ± 4.8%. The compound `O=C1NC(=O)/C(=C/c2ccc(-c3ccc(F)cc3O)o2)S1` returned a THP-1 cell loss of 39.7 ± 23%. Consider `COc1ccc(Cl)cc1NC(=O)Nc1cc(C)nc2ccccc12`, for which the THP-1 cell loss is 9.3 ± 13%. The compound `CC(=O)Nc1cccc(-n2c(=O)n(C3CC3)c(=O)c3c(Nc4ccc(I)cc4F)n(C)c(=O)c(C)c32)c1` displayed a THP-1 cell loss of 100%.

Turning to `CCc1cc(Nc2nccc(-c3c(-c4ccc(OC)c(C(=O)Nc5c(F)cccc5F)c4)nc4ccccn34)n2)c(OC)cc1N1CCC(N2CCN(S(C)(=O)=O)CC2)CC1`, the THP-1 cell loss is 10.9 ± 13%.

On to `NC(=O)Nc1cc(-c2cccc(F)c2)sc1C(=O)N[C@H]1CCCNC1`, for which the THP-1 cell loss is 84.2 ± 22%. In the case of `Nc1cccc(-c2cc3c(Oc4cccc(O)c4)ncnc3[nH]2)c1` it was 25.7 ± 7.3%. For `C[C@@H]1CN(CC(=O)Nc2ccc3c(c2)Cc2cccc(-c4cc(=O)cc(N5CCOCC5)o4)c2S3)C[C@H](C)O1`, the THP-1 cell loss is 100%. In turn, `CC(C)n1nc(-c2cc3cc(O)ccc3[nH]2)c2c(N)ncnc21` returned a THP-1 cell loss of 92.9 ± 10%.

Take `N#CC(c1ccnc(NCCc2cccnc2)n1)c1nc2ccccc2s1` (stereo not given): the THP-1 cell loss was 100%. In the case of `O=c1oc2c(O)c(O)cc3c(=O)oc4c(O)c(O)cc1c4c23` [Ellagic acid] it was 5.06 ± 7.2%; in that of `Cc1ccc(S(=O)(=O)Nc2nc3ccccc3nc2Nc2ccc3nsnc3c2)cc1`, 40.9 ± 5.2%.

On to `COc1cc(O)c2c(c1)/C=C/C[C@H](O)[C@H](O)C(=O)/C=C\C[C@H](C)OC2=O` [(5Z)-7-Oxozeaenol], for which the THP-1 cell loss came out at 100%. Take `C/C(=N\N=C(N)N)c1ccc(NC(=O)c2cc3cccc([N+](=O)[O-])c3[nH]2)cc1`: the THP-1 cell loss is 0%. As to `O=C(O)c1cc(N(Cc2ccccc2O)Cc2cc(O)ccc2O)ccc1O` [Lavendustin A], the THP-1 cell loss came out at 4.39 ± 6.2%. With `c1ccc(-c2n[nH]c3c2oc2ccccc23)cc1`, the THP-1 cell loss was found to be 9.81 ± 5.6%. On to `CO[C@@H](C(=O)N1Cc2[nH]nc(NC(=O)c3ccc(N4CCN(C)CC4)cc3)c2C1)c1ccccc1`, for which the THP-1 cell loss is 19.1 ± 3.7%.

Compound `COc1cc2nccc(Oc3ccc(NC(=O)C4(C(=O)Nc5ccc(F)cc5)CC4)cc3)c2cc1OC` gave a THP-1 cell loss of 83.9 ± 4.8%. The compound `COc1cc2ncnc(Nc3ccc(F)c(Cl)c3)c2cc1OCCCN1CCOCC1` [Gefitinib] gave a THP-1 cell loss of 12.5 ± 5.5%. On to `Cc1c(NC(=O)OC[C@@H]2COCCN2)cn2ncnc(Nc3ccc4c(cnn4Cc4cccc(F)c4)c3)c12`, for which the THP-1 cell loss was 16.7 ± 9.5%.

In the case of `O=C(Nc1ccc(-c2cn[nH]c2)cc1)C1COc2ccccc2O1` (stereo not given) [Rho Kinase Inhibitor V], the THP-1 cell loss is 6.82 ± 9.6%.

As to `N#C/C(=C\c1ccc(O)c(O)c1)C(=O)Nc1ccccc1`, the THP-1 cell loss was found to be 9.72 ± 2.5%.

For `Nc1ccc(-c2cccc3c(=O)cc(N4CCOCC4)oc23)cc1`, the THP-1 cell loss was determined as 39.6 ± 3.5%. `NS(=O)(=O)c1nn2cc(-c3ccccc3)nc2s1` gave a THP-1 cell loss of 5.48 ± 7.7%.

The compound `Cc1cc(Nc2nc(N[C@@H](C)c3ncc(F)cn3)ncc2Cl)[nH]n1` had a THP-1 cell loss of 4.08 ± 4.6%. With `Cc1ccc(NC2=CC(=O)c3sc(C)nc3C2=O)cc1` [Ryuvidine] the figure was 100%; with `Cc1ccc(F)c(NC(=O)Nc2ccc(-c3cccc4[nH]nc(N)c34)cc2)c1`, 84.1 ± 22%; with `CC#CC(=O)Nc1ccc2ncnc(Nc3cccc(Br)c3)c2c1`, 89.6 ± 15%. For the compound `Cc1ccc([N+](=O)[O-])cc1S(=O)(=O)N(C)/N=C/c1cnc2ccc(Br)cn12` [PIK-75 hydrochloride], the THP-1 cell loss was found to be 100%. Consider `COc1cc(Nc2c(C#N)cnc3cc(OCCCN4CCN(C)CC4)c(OC)cc23)c(Cl)cc1Cl` [Bosutinib], for which the THP-1 cell loss was determined as 59.6 ± 15%.

`CCN(CCCOc1ccc2c(Nc3cc(CC(=O)Nc4cccc(F)c4)[nH]n3)ncnc2c1)CCOP(=O)(O)O` gave a THP-1 cell loss of 7.93 ± 5.5%.

`COc1ccc(-c2cc3nccn3c(Nc3ncccc3C(N)=O)n2)cc1OC` [BAY 61-3606 hydrochloride] showed a THP-1 cell loss of 100%. For `COc1cc2c(cc1OC)-c1[nH]nc(Nc3cccc(F)c3)c1C2`, the THP-1 cell loss worked out at 27.5 ± 16%. Compound `Nc1nccc(Oc2ccc(NC(=O)c3c[nH]cc(-c4ccc(F)cc4)c3=O)cc2F)c1Cl` returned a THP-1 cell loss of 48.1 ± 23%. The compound `OCCn1cc(-c2ccc3c(c2)CC/C3=N\O)c(-c2ccncc2)n1` displayed a THP-1 cell loss of 9.27 ± 7.9%. As for `CC[C@@H]1C(=O)N(C)c2cnc(Nc3ccc(C(=O)N[C@H]4CC[C@H](N5CCN(CC6CC6)CC5)CC4)cc3OC)nc2N1C(C)C`, the THP-1 cell loss came out at 100%. Take `CC(NC(=O)C(C#N)=Cc1ccc(O)c(O)c1)c1ccccc1` (stereo not given) [Tyrphostin B44]: the THP-1 cell loss amounted to 3.72 ± 5.3%.

The compound `NC(=O)c1ccc(-c2nc(-c3ccccn3)c(-c3ccc4c(c3)OCO4)[nH]2)cc1` showed a THP-1 cell loss of 0.126 ± 0.18%.
